Results with a measured potency or affinity are listed apart. Results filed as inconclusive are left out. Values without a mark were called inactive.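 How the source made its calls: active means signal-lowering compounds whose fitted half-maximal concentration is at or below twice the top tested dose in every run; inconclusive means runs disagree, flat 30 to 70% inhibition, or poor curve fit; inactive means the rest.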
assay: inhibitors of CMV-promoter luciferase reporter, dose response, counter-screen for Pax8 inhibitor project, cell-based, HEK293, luminescence, dry powder (AID 743020); settings: SteadyGlo luminescence, 24 h; series mostly up to 35 µM; activity change, negative = inhibition: at the top concentration;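 further: HEK293 cells stably expressing the CMV luciferase reporter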

Point of comparison: `CC(C)CC#Cc1ccc2c(c1)O[C@H](CN(C)Cc1ccc(C(=O)O)cc1)[C@@H](C)CN([C@H](C)CO)S2(=O)=O`, “activity change, negative = inhibition” value 17.9%. Against it:
- COc1ccccc1C#Cc1ccc2c(c1)O[C@H](CN(C)Cc1cccnc1)[C@H](C)CN([C@@H](C)CO)S2(=O)=O — lower, -0.026%
- Cc1cc(C)c2sc(NNC(=O)c3ccc(S(=O)(=O)N4CCc5ccccc5C4)cc3)nc2c1 — lower, -10%
- O=C(NCCc1ccccc1)c1ccc2c(c1)OCCCO2 — lower, -21.7%
- C[C@@H]1CCCCO[C@H](CN(C)Cc2ccc(C(F)(F)F)cc2)[C@H](C)CN([C@@H](C)CO)C(=O)c2cc(NS(=O)(=O)c3ccc(F)cc3)ccc2O1 — lower, -7.76%
- Cc1cc(NC(=O)CCCS(=O)(=O)c2nc(-c3cccs3)cc(C(F)(F)F)n2)no1 — higher, 19.2%

Source: PubChem BioAssay
